According to PubChem BioAssay AID2284349 (EPA ToxCast):
Results filed as inconclusive are left out. Active and inactive are the calls of the source. How the source made its calls: active means hit-call score of the fitted dose curve at least 0.9, where 1 is the maximum; inconclusive means response in the unintended direction; inactive means score below 0.9.

Molecular target: frog Peroxisome Proliferator-activated Receptor-gamma (PPARg), pparg (gene 397769) (UniProt P37234)
Experiment: ATG_frPPARg_EcoTox2: Attagene TRANS-FACTORIAL EcoTox-2 HepG2 Assay for frog Peroxisome Proliferator-activated Receptor-gamma (PPARg)
Protocol: ATG_EcoTox2 is a cell-based, multiplexed assay created by modifying the existing Attagene TRANS-FACTORIAL system to include a panel of nuclear receptors from some or all the following species: human (Homo sapiens), african clawed frog (Xenopus laevis), rainbow trout (Oncorhynchus mykiss), japanese medaka (Oryzias latipes), and zebrafish (Danio rerio). The ECOTOX2-FACTORIAL format uses HepG2, a human liver cell line, with measurements taken at 24 hours after chemical dosing in a 24-well plate. ATG_frPPARg_EcoTox2 is one of 29 assay components calculated in the ATG_EcoTox2 assay. It is designed to make measurements of mRNA induction, a form of inducible reporter, as detected with fluorescence intensity signals by Reverse transcription polymerase chain reaction (RT-PCR) and Capillary electrophoresis technology.The assay endpoint ATG_frPPARg_EcoTox2 was analyzed in the positive analysis fitting direction relative to DMSO as the negative control and baseline of activity. Using a type of inducible reporter, measures of mRNA for gain-of-signal activity can be used to understand the reporter gene at the transcription factor-level as they relate to the gene PPARg. Furthermore, this assay endpoint can be referred to as a primary readout, because this assay has produced multiple assay endpoints where this one serves a reporter gene function. […]

Chain of frog Peroxisome Proliferator-activated Receptor-gamma (PPARg), pparg (gene 397769) (P37234 whole entry, looked up): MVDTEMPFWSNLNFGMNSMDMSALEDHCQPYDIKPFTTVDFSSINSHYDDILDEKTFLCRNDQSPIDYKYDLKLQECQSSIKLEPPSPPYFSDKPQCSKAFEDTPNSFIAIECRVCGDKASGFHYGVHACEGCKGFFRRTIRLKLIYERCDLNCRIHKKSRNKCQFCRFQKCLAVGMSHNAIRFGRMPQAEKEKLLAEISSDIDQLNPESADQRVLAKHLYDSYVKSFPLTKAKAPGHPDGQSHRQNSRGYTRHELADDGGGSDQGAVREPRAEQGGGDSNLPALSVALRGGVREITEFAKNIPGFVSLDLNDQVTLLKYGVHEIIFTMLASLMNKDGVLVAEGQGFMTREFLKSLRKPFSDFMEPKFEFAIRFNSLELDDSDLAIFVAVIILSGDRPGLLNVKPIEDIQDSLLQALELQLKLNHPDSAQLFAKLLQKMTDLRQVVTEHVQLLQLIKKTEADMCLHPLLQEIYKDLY

Row | Structure (SMILES) | outcome
1 | O=S(=O)(O)C(F)(F)C(F)(F)C(F)(F)C(F)(F)C(F)(F)C(F)(F)F | inactive
2 | CCCCOCN(C(=O)CCl)c1c(CC)cccc1CC | inactive
